# Data taken from PubChem BioAssay (NCATS).
# Inconclusive results are not listed. A call without a number means that no potency is given here. The source made the active and inactive calls. Calls follow the shape of the dose curve; as a rule, active = well fitted inhibition curve with a large enough effect; inconclusive = small, poorly fitted or top-dose-only effect; inactive = flat fitted curve, though single readings scatter.
# Test system: CP194
# Test: qHTS profiling for inhibitors of Plasmodium falciparum proliferation (AID 504749); also: nearly all actives have a fitted effect of over 60% in size
# Conditions: P. falciparum in erythrocytes, SYBR Green DNA, 72 h; series mostly up to 28.7 µM
# Method in brief: (§1)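 Readout was DNA-dye fluorescence from lysed cultures, ex 485/em 535 nm. Parasitized red cells had grown 72 h with compound; data scaled between 0.29 uM artemisinin and DMSO wells and corrected using vehicle-only plates.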
# Potency is read from the fitted curve at half-maximal effect.
row,Structure (SMILES),Potency
1,COc1ccc(-c2ccc3cc(C(=O)O)ccc3c2)cc1C12CC3CC(CC(C3)C1)C2,inactive
2,O=NN(CCCl)C(=O)NC1CCCCC1,inactive
3,CC[C@H](C)C(=O)O[C@H]1C[C@@H](C)C=C2C=C[C@H](C)[C@H](CC[C@@H]3C[C@@H](O)CC(=O)O3)[C@H]21,inactive
4,Cc1cccc(Nc2ccncc2S(=O)(=O)NC(=O)NC(C)C)c1,inactive
5,CN1CCN(c2c(F)cc3c(=O)c(C(=O)O)cn(CCF)c3c2F)CC1,inactive
6,CCOC(=O)[C@H](CCc1ccccc1)N[C@H]1CS[C@H](c2cccs2)CN(CC(=O)O)C1=O,inactive
7,N=C(N)c1ccc(OCCCCCOc2ccc(C(=N)N)cc2)cc1,849 nM (active)

# Test system: CP201
# Test: as above
# Conditions: P. falciparum in erythrocytes, SYBR Green DNA, 72 h; series mostly up to 28.7 µM
# Method in brief: as §1
row,Structure (SMILES),Potency
1,NC(=O)N1c2ccccc2CC(=O)c2ccccc21,inactive
2,CNS(=O)(=O)Cc1ccc2[nH]cc(CCN(C)C)c2c1,inactive
3,CCCc1cc(C(N)=S)ccn1,inactive
4,CCCN[C@H]1CCc2nc(N)sc2C1,inactive
5,COc1ccc(C(=O)CC(=O)c2ccc(C(C)(C)C)cc2)cc1,inactive
6,CC(C)Cn1cnc2c(N)nc3ccccc3c21,inactive
7,Nc1nc(N)nc(-c2cc(Cl)ccc2Cl)n1,inactive
8,OC(Cn1cncn1)(Cn1cncn1)c1ccc(F)cc1F,inactive
9,CC(C)OC(=O)C(C(=O)OC(C)C)=C1SC=CS1,inactive
10,NCCCC(O)(P(=O)(O)O)P(=O)(O)O,inactive
11,CC1=CC(=O)c2ccccc2C1=O,inactive
12,Nc1ccc(S(=O)(=O)Nc2ccccn2)cc1,inactive
13,Cc1noc(NS(=O)(=O)c2ccc(N)cc2)c1C,inactive
